This is a sample that favours compounds with a hit; in the whole collection about 4.4% have one here.
tim10-1 inh: growth inhibitors of tim10-1 mutant yeast; inhibition, % at 20 µM; AID 463190; hit rate 2.2% among 330,000; S. cerevisiae tim10-1 ts strain growth, BacTiter-Glo, 24 h;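 active = inhibition of at least 40%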;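 note: mutant grown at 25 °C; 0% = DMSO wells with yeast and 100% = wells holding no yeast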
PfHsp90 yeast 2: growth inhibition of yeast expressing Plasmodium Hsp90; hit rate 0.32% among 310,000; inhibition, % at 9.4 µM; AID 504621; S. cerevisiae expressing PfHsp90, BacTiter-Glo ATP, 48 h; yeast lacking PDR1 and PDR3 efflux regulators;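 active = every replicate shows inhibition above about 80%, whatever the replicate mean, limit read from the data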;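 note: 0% = DMSO neutral controls and 100% = 20 µM radicicol positive controls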
tim23-1 inh: inhibits growth of tim23-1 mutant yeast; AID 463212; inhibition, % at 20 µM; hit rate 1.3% among 330,000; S. cerevisiae tim23-1 growth, BacTiter-Glo luminescence, 24 h;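 active = growth inhibition of the mutant yeast at or above 50%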;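 note: temperature-sensitive mutant grown at 25 °C; plate controls were DMSO-treated mutant yeast for no effect and medium wells lacking yeast for full effect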
TIM10 inh: inhibits growth of TIM10 yeast strain. S. cerevisiae TIM10 strain growth, BacTiter-Glo luminescence, 24 h. inhibition, % at 10 µM. hit rate 1.4% among 330,000. AID 463195;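 active = inhibition of 40% or more at the single tested concentration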;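 note: wild-type TIM10 isogenic control strain grown at permissive 25 °C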
SUMO Mot1 rescue: blocks SUMOylation pathway, rescuing yeast Mot1-301 growth; S. cerevisiae Mot1-301 growth rescue, ATP luminescence, 38.5C; percent above DMSO median, 100 means doubled; growth rescue, % at 18.8 µM; hit rate 1% among 320,000;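 active = every valid replicate shows activation above 250% relative to neutral control wells; inactive = the rest, any valid replicate at or below 250%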;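 note: OY570 slx delta 5 strain wells were the positive control but not used for scaling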
tim23-1 conf: tim23-1 yeast growth inhibition, confirmed | shares compounds with tim23-1 inh | S. cerevisiae tim23-1 growth, BacTiter-Glo luminescence, 24 h | inhibition, % at 20 µM | hit rate 83% among 4,400 | AID 463218;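 active = inhibition above about 39% in either of two replicate wells at 20 µM, limit read from the data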;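 note: temperature-sensitive tim23-1 mutant grown at 25 °C; 0% = DMSO wells with yeast and 100% = medium wells without yeast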
Starred values were filed as active, the others as inactive; . = not tested or not shown.

SMILES	tim10-1 inh	PfHsp90 yeast 2	tim23-1 inh	TIM10 inh	SUMO Mot1 rescue	tim23-1 conf
COc1ccc(O)c(C(=O)c2cnn(C(=O)c3cccc(N(C)C)c3)c2)c1	2	-31	58*	26	229	57*
CCCN(C(=O)Cn1nc(C)c([N+](=O)[O-])c1C)c1c(N)n(Cc2ccccc2)c(=O)[nH]c1=O	-10	-13	-3	-8	0	.
OC(COc1ccccc1)CN1CCN(C(c2ccccc2)c2ccccc2)CC1 (stereo unspecified)	-11	-10	24	0	-17	.
COc1ccc(C(=O)n2cc(C(=O)c3cc(C)ccc3O)cn2)cc1	19	-4	41	25	28	.
Cc1cc(Br)ccc1NC(=O)CNC(=O)c1cnn(C)c1	0	-31	-5	-1	6	.
CN1CCN(C2=Cc3ccccc3Sc3cc(F)c(F)cc32)CC1	38	33	-6	17	1	.
O=C(NCC(c1ccco1)N1CCc2ccccc2C1)c1ccc(F)cc1 (stereo unspecified)	23	-1	32	2	1	.
O=C1CC(c2cccc(Br)c2)c2cc3c(cc2N1)CCC3 (stereo unspecified)	38	-75	58*	8	106	52*
O=C(Cn1c(-c2ccccc2)noc1=O)Nc1ccc(N2CCCCCC2)cc1	39	0	51*	29	0	42*
CC1CCC(NC(=O)c2cc(C3CC3)nn2-c2ccccc2)CC1 (stereo unspecified)	38	11	50*	14	16	46*
Cc1cc(NC(=O)c2ccc(F)cc2F)n(-c2nc3ccccc3[nH]2)n1	31	.	-11	-21	-15	.
Cc1ccc(NC(=O)Nc2c(C)n(C)n(-c3ccccc3)c2=O)cc1	-4	-2	94*	7	23	15
O=C(NC1CCCCC1)C(=O)c1c[nH]c2ccccc12	-2	29	38	8	21	.
CC(C)c1ccc(NC(=O)C(c2ccccc2)N2CCC3(CC2)OCCO3)cc1 (stereo unspecified)	35	-19	52*	38	9	50*
CCOc1ccc(-n2ccnc(SCC(=O)Nc3ccc(CC)cc3)c2=O)cc1	16	-11	56*	7	10	53*
CC(=O)Nc1scc(C)c1-c1nc2ccccc2s1	21	-5	7	16	-8	.
Cc1ccc(S(=O)(=O)n2ccc(OC(=O)c3cccs3)n2)cc1	39	8	58*	32	146	57*
O=C1c2ccccc2C(=O)N1c1nc(-c2cccs2)cs1	25	-6	77*	25	164	41*
COc1ccc(NC(=O)c2ccc(-n3cncn3)c([N+](=O)[O-])c2)cc1OC	-16	21	-8	-2	-8	.
O=C(O)CN1C(=O)/C(=C\c2cc(Br)ccc2OCc2ccc([N+](=O)[O-])cc2)SC1=S	-5	-54	53*	30	239	71*
Cc1noc(C)c1CSCC(=O)Nc1ccc(S(=O)(=O)C(F)F)cc1	26	-7	6	16	8	.
COc1ccc(-c2c(C)nn3c(N4CCCCCC4)cc(C)nc23)cc1OC	33	-12	54*	34	38	57*
Cc1c(-c2ccc(F)cc2)nc(N)c(C#N)c1-c1cccs1	24	.	9	-9	3	.
COC(=O)c1ccc(NC(=O)c2nc(S(=O)(=O)Cc3cccc(C)c3)ncc2Cl)cc1	32	109*	69*	1	127	51*
NC(=O)c1ccc(N=Cc2c(O)ccc3ccccc23)cc1	22	-12	57*	11	2	45*
COc1cccc(NC(=O)c2ccccc2F)c1	-19	16	24	2	7	.
CC(=O)NC(c1ccccc1)c1cc(Cl)c2cccnc2c1O (stereo unspecified)	15	107*	56*	4	1	67*
COc1ccc(OC)c(S(=O)(=O)N2CCN(CC(O)COc3ccccc3)CC2)c1 (stereo unspecified)	11	-3	9	2	283	.

Assay outcomes: PubChem, several laboratories
